# Experimental data published in PubChem BioAssay (NCATS).
# Inconclusive results are not listed. Activity calls are given as the source filed them. Calls come from the whole dose curve; as a rule, active = well fitted curve in the direction sought with a large enough effect; inconclusive = small, poorly fitted or top-dose-only effect, or another doubt; inactive = no such curve, though single readings can be large or run the other way. Where a SMILES comes first, the peptide text is derived from it. Bridges are numbered along the chain shown (N, C = ends). [ ]: non-standard residue; d: D form. Orn = NCCC[C@H](N)C(=O)O; Mpa = O=C(O)CCS
# Experiment: qHTS Assay for Identifying Gametocytocidal Compounds (AID 743244);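 note: actives lower the fluorescent signal which means gametocytes are killed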
# Conditions: P. falciparum 3D7 stage III-V gametocytes, alamarBlue, 72 h; max response: stronger effect = lower value
# Outline: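 Viability read-out was resazurin reduction (alamarBlue, 24 h) measured at Ex 525/Em 598 nm. Beforehand, late-stage (III-V) 3D7 P. falciparum gametocytes at 20,000 cells/well were incubated with compound 72 h at 37C under 5% CO2.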
# % is set by controls: 0 for no effect and ±100 for the full control effect.
row,SMILES,max response
1,CCC(CN)CC(C)CCNCC(O)CNCC(C)CC(CC)CN (configuration not stated),-11% (inactive)
2,CCN(CC)c1ccc(N=Nc2ccc(S(=O)(=O)N(C)C)cc2)c(S(=O)(=O)NCC[n+]2ccccc2)c1,1.66% (inactive)
3,COc1cc(C[C@@H]2NCCc3cc(O)c(O)cc32)cc(OC)c1OC,-17.1% (inactive)
4,CS(=O)(=O)Nc1cc2occ(NC=O)c(=O)c2cc1Oc1ccccc1,-2.7% (inactive)
5,O=C(O)c1ccccc1[O-].O=C(O)c1ccccc1[O-].[Zn+2],3.06% (inactive)
6,CCOc1ccc(C[C@H]2NC(=O)CCSSC[C@@H](C(=O)N3CCC[C@H]3C(=O)N[C@@H](CCCN)C(=O)NCC(N)=O)NC(=O)[C@H](CC(N)=O)NC(=O)[C@H]([C@@H](C)O)NC(=O)[C@H]([C@@H](C)CC)NC2=O)cc1 ([Mpa][dY](Et)ITNCP[Orn]G-NH2; disulfide 1-6),12.3% (inactive)
7,CCC(=O)OCC(=O)[C@@]1(OC(=O)CC)[C@@H](C)C[C@H]2[C@@H]3CCC4=CC(=O)C=C[C@]4(C)[C@@]3(Cl)[C@@H](O)C[C@@]21C,0.406% (inactive)
